Source: PubChem BioAssay AID651814 (National Center for Advancing Translational Sciences (NCATS), 2012)
“And” between values parts separate entries of the source, which are not always exact repeats. Equal entries are not always repeated. About 590 (28%) of roughly 2,100 compounds were called active. Not shown: some 42% with an inconclusive outcome. The list shows a part of the results. Values without a mark were called inactive. Calls follow the shape of the dose curve; as a rule, active = well fitted inhibition curve with a large enough effect; inconclusive = small, poorly fitted or top-dose-only effect; inactive = flat fitted curve, though single readings scatter.

Molecular target: DNA dC->dU-editing enzyme APOBEC-3F (Homo sapiens) (UniProt Q8IUX4)
Assay: qHTS for inhibitors of Vif-A3F interactions: Cherry picks; also: nearly all actives have a fitted effect of over 70% in size;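 as to max response: % of control where 0% means no effect; active compounds raise eYFP fluorescence by blocking Vif-driven A3F loss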
Details: HeLa A3F-eYFP + Vif (tagged APOBEC3F with the HIV-1 protein that degrades it), eYFP fluorescence, 24 h
Outline: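 HeLa cells stably expressing A3F-eYFP plus Vif, cultured overnight, then exposed to compounds at several concentrations for 24 h at 37 deg C. Reduced Vif-driven degradation read as rising eYFP fluorescence (488 nm ex/500-530 nm em) by laser-scanning cytometry; MG132 as positive control.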
Potency is read from the fitted curve at half-maximal effect.

DNA dC->dU-editing enzyme APOBEC-3F (Homo sapiens), sequence (Q8IUX4 whole entry, looked up): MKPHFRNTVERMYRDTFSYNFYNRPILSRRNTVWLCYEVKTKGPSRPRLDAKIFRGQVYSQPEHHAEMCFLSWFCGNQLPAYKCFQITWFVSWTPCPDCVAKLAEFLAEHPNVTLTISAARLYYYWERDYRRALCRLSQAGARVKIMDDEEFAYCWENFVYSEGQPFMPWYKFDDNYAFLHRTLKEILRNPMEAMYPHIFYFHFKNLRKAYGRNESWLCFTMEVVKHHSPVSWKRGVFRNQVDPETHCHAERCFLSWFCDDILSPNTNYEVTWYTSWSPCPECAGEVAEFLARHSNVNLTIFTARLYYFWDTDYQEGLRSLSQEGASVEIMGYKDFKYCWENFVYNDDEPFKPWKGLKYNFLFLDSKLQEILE

| Structure (SMILES) | max response [%] | Potency |
| --- | --- | --- |
| COc1ccc2nc(SCC(=O)N3CC(=O)Nc4ccccc43)c(C#N)cc2c1 | – | 10.3 µM (active) |
| Fc1ccc(-c2cnn3c(-c4cccs4)ccnc23)cc1 | – | 4.98 µM (active) |
| Cc1ccc2nc(-c3ccccn3)c(NC3CCCC3)n2c1 | -1.86 | – |
| COC(=O)c1[nH]c2c(c1C(=O)OC)CCc1ccccc1-2 | -7.85 | – |
| CN(C)c1ccc(C=C2SC(=S)N(Cc3ccco3)C2=O)cc1 | – | 4.98 µM (active) |
| O=C1/C(=C/c2ccc(O)cc2)SC(=S)N1CC1CCCO1 (stereo not drawn) | 5.6 | – |
| O=C(O)c1ccccc1/C=N/Nc1ccc(S(=O)(=O)N2CCOCC2)cc1[N+](=O)[O-] | -0.875 | – |
| Cc1cc(NC(=O)CSc2nc3c(C)cccc3cc2C#N)no1 | – | 7.31 µM (active) |
| Cc1ccc(N2C(=O)CS/C2=C(\C(Cl)=C(Cl)Cl)[N+](=O)[O-])cc1 | 2.65 | – |
| COc1cc2c3nnc(-c4ccc(F)cc4)c-3cn(Cc3ccc(C)cc3)c2cc1OC | – | 9.94 µM (active) |
| Cc1ccc(O)c(NC(=O)c2cc(-c3ccccc3O)no2)c1 | – | 18.4 µM (active) |
| CCOC(=O)c1ccc(N=Nc2c(C)c(C#N)c(O)[nH]c2=O)cc1 | -0.299 | – |
| COC(=O)Cn1c(C)c(/C=C/c2cc[n+](C)cc2)c2ccccc21 | – | 18.4 µM (active) |
| O=C(NCc1cccc(F)c1)c1cccc2c1C(=O)c1ccc(N3CCCC3)cc1S2(=O)=O | – | 14 µM (active) |
| Cc1cccc(C(=O)Nc2nnc(C3=COCCO3)o2)c1 | 0.472 | – |
| Oc1ccc(-c2nc(-c3ccc(O)c(O)c3)cs2)cc1 | – | 4.44 µM (active) |
| CCc1ccc(NC(=O)/C(C#N)=C/c2cc3ccc(C)cc3nc2N2CCOCC2)cc1 | – | 14.6 µM (active) |
| Nc1c(C(=O)Nc2ccc(F)cc2)sc2nc(-c3cccs3)cc(C(F)(F)F)c12 | – | 1.64 µM (active) |
| CC[N+](C)(C)c1ccc(/C=C/c2ccncc2)cc1 | – | 4.11 µM (active) |
| Cc1nc2c3cc(F)ccc3n(Cc3ccccc3F)c2s1 | – | 14 µM (active) |

| Structure (SMILES) | max response [%] | Potency |
| --- | --- | --- |
| CCCN1CCc2c(sc(NC(=O)c3ccc(S(=O)(=O)N(C)c4ccccc4)cc3)c2C(N)=O)C1 | – | 20.6 µM (active) |
| Cc1ccc2nc3sc(C(=O)N4CCCc5ccccc54)c(N)c3cc2c1 | – | 14 µM (active) |
| Cc1coc(NC(=O)CSc2nc(-c3ccncc3)cc(C(F)(F)F)c2C#N)n1 | – | 13 µM (active) |
| Cc1cc(C)c(S(=O)(=O)N2CCCCC2CCNC(=O)C(=O)NCc2ccco2)c(C)c1 (stereo not drawn) | -24.9 | – |
| COc1cc(/C=C2\SC(=S)N(NC(=O)c3ccc(O)c(OC)c3)C2=O)ccc1O | -7.15 | – |
| COc1ccc(N=Cc2c(O)c3ccccc3n2C(C)=O)cc1 | – | 20.6 µM (active) |
| O=c1[nH]c2ccccc2n2c(C(F)(F)F)nnc12 | -23.2 | – |
| CCCOc1ccc(C(=O)Nc2cccc(NC(=O)c3ccc(Cl)cc3Cl)c2)cc1 | – | 16.4 µM (active) |
| O=C(c1ccccc1)C1C(=O)c2ccccc2C1=O | 2.89 | – |
| CN(C)c1ccc(/C=C/c2ccnc3ccccc23)cc1O | – | 11.6 µM (active) |
| CC1(C(=O)Nc2ccc3c(c2)OCO3)Cc2c(-c3ccccc3)ccnc2O1 (stereo not drawn) | -25.3 | – |
| Clc1ccsc1-c1csc(-c2cccnc2)n1 | -27.5 | – |
| N#CCSc1ccccc1NC(=O)COC(=O)CCNC(=O)c1ccc([N+](=O)[O-])cc1 | -12 | – |
| Cc1c(Cl)cccc1-c1ccc(/C=C(\C#N)c2nc3ccccc3[nH]2)o1 | – | 20.6 µM (active) |
| CCOC(=O)N1CCC(Nc2nc3ccccc3nc2NS(=O)(=O)c2ccc(Cl)cc2)CC1 | -1.97 | – |
| O=[N+]([O-])c1ccccc1C1Nc2cccc3cccc(c23)N1 | 1.22 | – |
| Cc1cc(C)cc(NC(=S)NC(=O)C2CC2)c1 | -4.35 | – |
| CN(C)c1ccc(/C=C2\SC(=S)N(Nc3ncc(C(F)(F)F)cc3Cl)C2=O)cc1 | – | 5.8 µM (active) |
| NC(=O)c1c(NC(=O)c2ccccc2)sc2c1CCN(Cc1ccccc1)C2 | – | 14 µM (active) |
| O=C(Nc1cc(Cl)ccc1-n1cncn1)c1ccc([N+](=O)[O-])s1 | – | 15.8 µM (active) |

| Structure (SMILES) | max response [%] | Potency |
| --- | --- | --- |
| COc1cc(OC)c(C2Nc3cccc4cccc(c34)N2)c(OC)c1 | -0.492 | – |
| CCN(CC)c1ccc(/C=C/C2=C3C=CC=CC3NC=C2)cc1 (stereo not drawn) | – | 18.4 µM (active) |
| Cn1cccc1/C=C1\CC(C(C)(C)C)C/C(=C\c2cccn2C)C1=O (stereo not drawn) | – | 4.11 µM (active) |
| N#CC(=Cc1ccccn1)c1nc(-c2ccc(Cl)cc2)cs1 | – | 15.8 µM (active) |
| O=[N+]([O-])c1ccc(N2CCN(Cc3ccccc3)CC2)c2c1no[n+]2[O-] | – | 14 µM (active) |
| c1ccc2c(CCc3c[nH]c4ccccc34)ccnc2c1 | – | 20.6 µM (active) |
| CN(C)c1ccccc1-c1cc(NC=O)c2ncc(-c3cccc(C(F)(F)F)c3)n2c1 | – | 15.8 µM (active) |
| Cc1sc2nc(SCC(=O)N3CCOCC3)[nH]c(=O)c2c1-c1ccccc1 | -2.85 | – |
| O=C(O)CSc1c2ccccc2cc2ccccc12 | -4.37 | – |
| COc1ccc(NC(=S)Nc2ncccc2C)c(OC)c1 | 0.806 | – |
| Cn1cc(C2=C(c3ccc(Cl)cc3Cl)C(=O)NC2=O)c2ccccc21 | – | 2.91 µM (active) and 14.6 µM (active) |
| N#CC(C(=S)Nc1ccccc1)c1nc2ccccc2[nH]1 (stereo not drawn) | -16.9 | – |
| CC12CC3CC(C)(C1)CC(C(=O)NC(=S)N1CCOCC1)(C3)C2 | 4.69 | – |
| CCN(CC)c1ccc2cc(-c3nc4ccccc4n3C)c(=O)oc2c1 | – | 4.11 µM (active) |
| COc1cccc(Nc2nc(Nc3ccc(Cl)c(C(=O)O)c3)nc(C)c2[N+](=O)[O-])c1 | -16.3 | – |
| N#C/C(=C\c1ccc(N2CCCCC2)o1)C(N)=O | – | 15.8 µM (active) |
| CN(C)c1ccc(/C=C/c2ccnc3ccc(Br)cc23)cc1 | – | 3.66 µM (active) |
| CCOC(=O)c1c(CC(C)C)csc1/N=C/C1C(=O)CCCC1=O | -3.21 | – |
